GPT2 inh = GPT2 alanine aminotransferase inhibition; Q8TD30; Recombinant GPT2, coupled pyruvate oxidase/HRP Amplex Red fluorescence; Potency, µM (doses to about 57.7 µM), actives largely listed as inhibitors; 100,000 tested, 0.25% active; AID 1671188; note: nearly all actives have a fitted effect of over 60% in size
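Fluorescence read-out: pyruvate from GPT2 turnover coupled to pyruvate oxidase, HRP and Amplex Red (0.2mM ThPP, 0.2U/mL PO and HRP, 50uM Amplex final). Substrates 250uM a-KG, 2mM L-alanine; enzyme 10ng/uL; 30 min RT.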
FLuc inh = blocks purified firefly luciferase enzyme activity; purified P. pyralis luciferase, luminescence, biochemical; Potency, µM (series often up to 115 µM), actives largely listed as inhibitors; 76,000 tested, 2.5% active; AID 1347043; note: nearly all actives have a fitted effect of over 65% in size
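FLuc 10nM, D-luciferin 10uM, ATP 10uM, Mg acetate 10mM, Tris acetate pH 7.5, Tween/BSA; cpd qHTS; enzyme added last; CCD luminescence.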
HEK293 tox = kills HEK 293 cells | HEK 293 viability, ATP luminescence (CellTiter-Glo), 48-72 h | Potency, µM (highest dose often 115 µM), most hits filed as inhibitors | 94,000 tested, 6.6% active; note: nearly all actives have a fitted effect of over 60% in size
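HEK 293 cells at 250 cells/well were exposed to compounds by pintool transfer for 48 or 72 hr at 37 degree Celsius, 5% CO2. Viability was read as ATP-coupled luminescence with CellTiter-Glo after 10 min at room temperature.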
3T3 cytotox = NIH 3T3 cell cytotoxicity; NIH 3T3 viability, CellTiter-Glo ATP luminescence, 48-72 h; Potency, µM (highest dose often 96.7 µM), actives largely listed as inhibitors; 94,000 tested, 4.3% active; AID 1345082; note: nearly all actives have a fitted effect of over 55% in size
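ATP-dependent luminescence (CellTiter-Glo) served as the viability signal for NIH 3T3 cells treated with compound for 48 or 72 hr at 37 °C.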
hNpr1 antagonist = antagonists of human natriuretic peptide receptor Npr1. P16066. HEK293 hNpr1 GloSensor cGMP, ANP-stimulated luminescence. Potency, µM (series often up to 46.3 µM), usual class: inhibitors. 76,000 tested, 1.6% active; calls by dose curve; note: nearly all actives have a fitted effect of over 60% in size
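HEK293 cells stably expressing human Npr1 and cGMP GloSensor pGS-40F, loaded 2 h with 2% GloSensor reagent, given compound 30 min at room temperature. Luminescence read before and 20 min after 0.1 nM hNppA.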
NPR1 antag cnf = confirmation of human Npr1 natriuretic peptide receptor antagonists; HEK293 hNpr1 cGMP GloSensor luminescence, ANP-stimulated; Potency, µM (series often up to 57.6 µM), hits mostly inhibitors; 1,400 tested, 76% active; shares compounds with hNpr1 antagonist; AID 1347044; calls by dose curve; note: nearly all actives have a fitted effect of over 70% in size
Npr2 selectivity = hNpr2 antagonism, selectivity versus Npr1; HEK293 hNpr2 GloSensor cGMP luminescence, CNP-stimulated; 1,400 tested, 67% active; shares compounds with hNpr1 antagonist; Potency, µM (series often up to 57.6 µM), most hits filed as inhibitors; AID 1347046; calls by dose curve; note: nearly all actives have a fitted effect of over 70% in size
Target sequence (P20594 whole entry, looked up): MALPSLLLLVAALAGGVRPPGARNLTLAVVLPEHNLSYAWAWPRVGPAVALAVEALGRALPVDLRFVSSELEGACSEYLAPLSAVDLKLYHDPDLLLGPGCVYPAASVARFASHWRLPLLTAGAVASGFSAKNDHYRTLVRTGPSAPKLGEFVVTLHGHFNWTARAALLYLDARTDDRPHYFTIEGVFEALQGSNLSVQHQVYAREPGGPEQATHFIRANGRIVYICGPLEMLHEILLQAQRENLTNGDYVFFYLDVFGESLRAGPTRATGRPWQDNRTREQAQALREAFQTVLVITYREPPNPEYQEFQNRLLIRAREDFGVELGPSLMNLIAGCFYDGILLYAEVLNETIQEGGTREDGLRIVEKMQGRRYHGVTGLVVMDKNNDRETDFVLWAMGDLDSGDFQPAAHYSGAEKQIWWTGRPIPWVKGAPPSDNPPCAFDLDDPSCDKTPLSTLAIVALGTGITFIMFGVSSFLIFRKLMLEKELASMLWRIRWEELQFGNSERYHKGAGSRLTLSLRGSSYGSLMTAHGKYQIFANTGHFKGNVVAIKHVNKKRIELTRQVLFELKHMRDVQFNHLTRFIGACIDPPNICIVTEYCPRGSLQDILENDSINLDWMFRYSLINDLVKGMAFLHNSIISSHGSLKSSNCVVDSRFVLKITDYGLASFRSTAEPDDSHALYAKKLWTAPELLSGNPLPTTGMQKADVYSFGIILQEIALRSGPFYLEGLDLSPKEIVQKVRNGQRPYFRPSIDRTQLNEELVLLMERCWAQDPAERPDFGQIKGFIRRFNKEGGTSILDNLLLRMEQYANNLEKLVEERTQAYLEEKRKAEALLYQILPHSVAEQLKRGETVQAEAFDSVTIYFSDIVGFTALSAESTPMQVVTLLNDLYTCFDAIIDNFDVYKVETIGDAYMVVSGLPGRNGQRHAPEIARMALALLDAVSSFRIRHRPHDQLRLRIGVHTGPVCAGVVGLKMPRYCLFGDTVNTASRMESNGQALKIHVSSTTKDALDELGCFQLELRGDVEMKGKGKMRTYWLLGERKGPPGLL
FLuc counter = inhibits firefly luciferase, false Npr1 antagonist flag; shares compounds with hNpr1 antagonist; purified FLuc enzyme, luminescence, Km substrate; Potency, µM (highest dose often 57.6 µM), hits mostly inhibitors; 1,400 tested, 0.7% active; AID 1347047
GloSensor cGMP = control cell line activity, Npr1 antagonist counter-screen; shares compounds with hNpr1 antagonist; HEK293 GloSensor cGMP, SNP-stimulated, luminescence; Potency, µM (doses to about 57.6 µM), hits mostly inhibitors; 1,400 tested, 69% active; calls by dose curve; note: nearly all actives have a fitted effect of over 70% in size
Of the large screens only hits and unclear results are named; the others gave an inactive call (follow-up assays come after a bar, where shown). An excerpt weighted towards active compounds, which were near 10% of everything screened. Unless noted, calls come from the whole dose curve; as a rule, active = well fitted curve in the direction sought with a large enough effect; inconclusive = small, poorly fitted or top-dose-only effect, or another doubt; inactive = no such curve, though single readings can be large; an effect the other way counts as inactive or inconclusive.

Cc1ccc(SCCN(C)c2cc(C3CC(O)C3)nc(N)n2)cc1 (stereo not given)	HEK293 tox 28.2µM, 3T3 cytotox inconclusive, hNpr1 antagonist 12.6µM | NPR1 antag cnf 24.3µM | Npr2 selectivity 21.7µM | FLuc counter inactive | GloSensor cGMP 21.7µM
O=C(N[C@@H]1CN(C(=O)c2ccsc2)C[C@H]1CO)c1ccccc1	none (no result: FLuc inh, hNpr1 antagonist)
O=C1N[C@H](CC(=O)N2CCN(c3ccc(C(F)(F)F)cn3)CC2)C(=O)Nc2ccccc21	HEK293 tox inconclusive, hNpr1 antagonist inconclusive | NPR1 antag cnf inconclusive | Npr2 selectivity inconclusive | FLuc counter inactive | GloSensor cGMP inconclusive
Cc1ccc(C(=O)N2CCC3(CCC3N3CCOCC3)CC2)s1 (stereo not given)	none (no result: FLuc inh, hNpr1 antagonist)
CC(=O)N1CCC(Oc2ccc(Cl)cc2C(=O)NCCOc2cccnc2)CC1	none
COc1ccc(OC)c(-c2nc3cc4c(cc3cc2CN2CCCOCC2)OCO4)c1	HEK293 tox inconclusive
CN(Cc1ccc(N2CCCCC2)cc1)C(=O)c1ccc2c(c1)C(O)CCCCCN2C (stereo not given)	HEK293 tox 35.5µM, 3T3 cytotox inconclusive, hNpr1 antagonist 14.1µM | NPR1 antag cnf 24.3µM | Npr2 selectivity 21.7µM | FLuc counter inactive | GloSensor cGMP 27.3µM
O=C1CC2(CCN(Cc3cccc4ccccc34)CC2)Oc2cc(Cl)ccc21	HEK293 tox inconclusive, 3T3 cytotox inconclusive
C=CCN(C)C(=O)[C@@H](C)C1CC[C@@]2(C)Cc3sc(CSc4ccccc4)nc3[C@@H](C)[C@@H]2[C@H]1O (stereo not given in full)	none
CC(C)(C)c1noc(-c2nnn3c2COC(c2ccc(Cl)cc2)C3)n1 (stereo not given)	HEK293 tox inconclusive, 3T3 cytotox inconclusive, hNpr1 antagonist inconclusive | NPR1 antag cnf 19.3µM | Npr2 selectivity inconclusive | FLuc counter inactive | GloSensor cGMP inactive
Cc1ccc(C2c3cc(OCc4nc(C(=O)NC5CC5)co4)ccc3CCN2C(=O)C2CC2)cc1 (stereo not given)	HEK293 tox inconclusive, 3T3 cytotox inconclusive
CN(C)c1cccc(-c2cnc(NC(=O)c3ccncc3)c3c2CCO3)c1	HEK293 tox inconclusive
CCNC(=O)N1CCC(c2noc(-c3ccccc3)n2)C1 (stereo not given)	none
COc1ccc(CN2CCc3nc(C(=O)Nc4ccc(Cl)cc4)oc3CC2)cc1OC	HEK293 tox inconclusive, 3T3 cytotox inconclusive, hNpr1 antagonist 6.31µM | NPR1 antag cnf 9.68µM | Npr2 selectivity 10.9µM | FLuc counter inactive | GloSensor cGMP 7.69µM
CC(=O)N1CCN(C(=O)C2CCc3nnc(C4CCN([S+](=O)([O-])c5ccccc5Cl)CC4)n32)CC1 (stereo not given)	none (no result: FLuc inh, hNpr1 antagonist)
O=C(NCc1cc(F)ccc1F)c1csc(N2CCN(c3ccccc3F)CC2)n1	HEK293 tox inconclusive, 3T3 cytotox inconclusive, hNpr1 antagonist inconclusive | NPR1 antag cnf 27.3µM | Npr2 selectivity inconclusive | FLuc counter inactive | GloSensor cGMP inconclusive
COc1ccccc1OCCNC(=O)C1CCN(c2cc(C(F)(F)F)nc(C)n2)CC1	HEK293 tox inconclusive, 3T3 cytotox inconclusive, hNpr1 antagonist inconclusive | NPR1 antag cnf inactive | Npr2 selectivity inactive | FLuc counter inactive | GloSensor cGMP inactive
CCOc1cc(C(=O)N2CCC[C@H]2c2nc(-c3ccccc3Cl)no2)cc(OCC)c1OCC	HEK293 tox inconclusive, 3T3 cytotox inconclusive
O=C(C1CCCN1C(=O)c1ccccc1)N1CCC(N2Cc3ccccc3C2=O)CC1 (stereo not given)	none (no result: FLuc inh, hNpr1 antagonist)
Cc1cc(OCCN2CCOCC2)c(C)c2c1CC[C@@H]([C@H](C)C(=O)N1CCCCC1)C2	HEK293 tox 20µM, 3T3 cytotox inconclusive, hNpr1 antagonist 17.8µM | NPR1 antag cnf 39.6µM | Npr2 selectivity 35.3µM | FLuc counter inactive | GloSensor cGMP inconclusive
COc1ccc(S(=O)(=O)NC[C@H]2Cn3c(-c4ccc(Cl)cc4)cnc3CO2)cc1	HEK293 tox 89µM, 3T3 cytotox 79µM, hNpr1 antagonist inconclusive | NPR1 antag cnf inconclusive | Npr2 selectivity inconclusive | FLuc counter inactive | GloSensor cGMP inactive
Cc1c(CN(C)c2cc(C3CC(O)C3)nc(N)n2)[nH]c2ccccc12 (stereo not given)	3T3 cytotox inconclusive, hNpr1 antagonist 0.631µM | NPR1 antag cnf 0.432µM | Npr2 selectivity 0.863µM | FLuc counter inactive | GloSensor cGMP 0.432µM
CN(C)c1ccc(-c2noc([C@@H]3CCCN3Cc3ccc(CO)o3)n2)cn1	FLuc inh inconclusive
COc1ccccc1C(CC(=O)NCC(C)C)c1cn(C)c2ccccc12 (stereo not given)	HEK293 tox inconclusive, hNpr1 antagonist inconclusive | NPR1 antag cnf inconclusive | Npr2 selectivity inconclusive | FLuc counter inactive | GloSensor cGMP inactive
CN(Cc1cccnc1)Cc1nc(C2(O)CCN(Cc3ccc(C(F)(F)F)cc3)CC2)cs1	hNpr1 antagonist 1µM | NPR1 antag cnf 0.86µM | Npr2 selectivity 1.7µM | FLuc counter inactive | GloSensor cGMP 0.86µM
O=C(Nc1ccc(Cl)cc1)c1nc2c(o1)CCN(Cc1ccccc1)CC2	HEK293 tox inconclusive, 3T3 cytotox inconclusive, hNpr1 antagonist 3.98µM | NPR1 antag cnf 11.1µM | Npr2 selectivity 9.94µM | FLuc counter inconclusive | GloSensor cGMP 7.89µM
COc1ccc(C2Cn3nnc(-c4nc(C(C)(C)C)no4)c3CO2)cc1 (stereo not given)	GPT2 inh inconclusive, HEK293 tox inconclusive, 3T3 cytotox inconclusive, hNpr1 antagonist inconclusive | NPR1 antag cnf 21.7µM | Npr2 selectivity inconclusive | FLuc counter inactive | GloSensor cGMP inactive
CCn1nc(C)c(CNC(=O)c2cc(COc3ccc4ncccc4c3)on2)c1C	HEK293 tox inconclusive, 3T3 cytotox inconclusive, hNpr1 antagonist 10µM | NPR1 antag cnf 22µM | Npr2 selectivity 19µM | FLuc counter inactive | GloSensor cGMP 17µM
Cc1ccc(CN2CCN(C(=O)c3ccc4c(c3)C(O)CCCCCN4C)CC2)cc1 (stereo not given)	HEK293 tox 39.8µM, 3T3 cytotox inconclusive, hNpr1 antagonist 11.2µM | NPR1 antag cnf 21.7µM | Npr2 selectivity 19.3µM | FLuc counter inactive | GloSensor cGMP 17.2µM
